In general, AC50 refers to the midpoint of the concentration-response curve, whichever way the signal moves.

Inconclusive results are not listed. Active and inactive are the calls of the source. The calls were made as follows: active = hit-call score of the fitted dose curve at least 0.9, where 1 is the maximum; inconclusive = response in the unintended direction; inactive = score below 0.9.

This is an account of results in PubChem BioAssay (EPA / NIEHS).

Sequence of Androgen Receptor/SRC-1 Co-activator, AR (gene 367) (P10275 whole entry, looked up, the tested form may be a part): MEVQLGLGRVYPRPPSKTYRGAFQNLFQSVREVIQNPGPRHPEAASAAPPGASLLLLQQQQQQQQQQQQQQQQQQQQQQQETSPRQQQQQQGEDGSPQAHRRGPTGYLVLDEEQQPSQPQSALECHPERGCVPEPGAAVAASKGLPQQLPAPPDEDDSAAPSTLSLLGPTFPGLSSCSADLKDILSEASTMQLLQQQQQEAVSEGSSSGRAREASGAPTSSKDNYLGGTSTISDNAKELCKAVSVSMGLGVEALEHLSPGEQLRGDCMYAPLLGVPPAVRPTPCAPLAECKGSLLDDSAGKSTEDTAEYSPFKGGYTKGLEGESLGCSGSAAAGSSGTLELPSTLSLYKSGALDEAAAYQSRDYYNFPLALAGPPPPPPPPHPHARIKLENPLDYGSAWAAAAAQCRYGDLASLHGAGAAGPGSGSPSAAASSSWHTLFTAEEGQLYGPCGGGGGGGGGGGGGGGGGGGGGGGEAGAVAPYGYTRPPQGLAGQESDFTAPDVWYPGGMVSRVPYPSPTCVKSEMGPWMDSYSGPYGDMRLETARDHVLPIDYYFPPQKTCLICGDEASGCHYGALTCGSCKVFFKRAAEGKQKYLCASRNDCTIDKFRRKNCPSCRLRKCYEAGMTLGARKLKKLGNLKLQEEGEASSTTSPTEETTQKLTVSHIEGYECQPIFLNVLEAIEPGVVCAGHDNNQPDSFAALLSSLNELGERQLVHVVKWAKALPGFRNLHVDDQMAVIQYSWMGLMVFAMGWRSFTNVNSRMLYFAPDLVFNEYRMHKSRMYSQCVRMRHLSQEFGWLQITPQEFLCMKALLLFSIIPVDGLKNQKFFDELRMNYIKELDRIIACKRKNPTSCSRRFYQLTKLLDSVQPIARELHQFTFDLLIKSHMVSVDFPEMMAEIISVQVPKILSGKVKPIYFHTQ

This assay has as its target Androgen Receptor/SRC-1 Co-activator, AR (gene 367) (UniProt P10275). Description: OT_AR_ARSRC1_0480: Odyssey Thera (OT) 8-hour HEK293T Protein-Complementation Assay for Androgen Receptor/SRC-1 Co-activator (AID 2283354).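 Also: hits raise the complementation signal above DMSO so AC50 marks enhancers.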 As to the method: OT_AR_ARSRC1_0480 is a cell-based, single-readout assay that uses HEK293T, a human kidney cell line, with measurements taken at 8 hours after chemical dosing in a 384-well plate.OT_AR_ARSRC1_0480 is one of one assay component(s) measured or calculated from the OT_AR_ARSRC1_0480 assay. It is designed to make measurements of protein fragment complementation, a form of binding reporter, as detected with fluorescence intensity signals by Protein-fragment Complementation technology.Data from the assay component OT_AR_ARSRC1_0480 was analyzed into 1 assay endpoint. This assay endpoint, OT_AR_ARSRC1_0480, was analyzed in the positive analysis fitting direction relative to DMSO as the negative control and baseline of activity. Using a type of binding reporter, measures of receptor for gain-of-signal activity can be used to understand the binding at the pathway-level as they relate to the gene AR. Furthermore, this assay endpoint can be referred to as a primary readout, because the performed assay has only produced 1 assay endpoint. To generalize the intended target to other relatable targets, this assay endpoint is annotated to the nuclear receptor intended target family, where the subfamily is steroidal.
Protein-fragment complementation assay, or PCA, is a method for the identification and quantification of protein-protein interactions. In the PCA, the proteins of interest ("bait" and "prey") are each covalently linked to fragments of a third protein (e.g. DHFR, which acts as a "reporter"). Interaction between the bait and the prey proteins brings the fragments of the reporter protein in close proximity to allow them to form a functional reporter protein whose activity can be measured. The OT AR / SRC-1 assay assessed androgen receptor chemical interactions using a rapidly maturing, intensely fluorescent mutant of YFP known as Venus, rationally dissected into two separate fragments. […] Fusion constructs were transfected into HEK293T cells with a (Gly4Ser)2 linker between the AR/SRC-1 and YFP fragment genes to facilitate complementation when interacting proteins bring fragments into close proximity. The construct is stably expressed in HEK293T cells. […] Images were acquired on an Evotec Opera at 2 wavelengths (488 and 635nm), and the ratio of fluorescence in the nucleus relative to fluorescence in the cytoplasm (N/C Ratio) in the 488nm channel was calculated for a minimum of 400 cells per image. Both agonists and antagonists of the AR receptor induce nuclear translocation to varying degrees. […] The OT AR/SRC-1 assay was also run for 16 hours (see description for OT_AR_ARSRC1_0960).
As for `CCOC(=O)CC(SP(=S)(OC)OC)C(=O)OCC` (stereo not drawn), the result was inactive.
On the same count and under the same terms, then `N#Cc1nn(-c2c(Cl)cc(C(F)(F)F)cc2Cl)c(N)c1S(=O)C(F)(F)F` (stereo not drawn), with “inactive”; and `O=C(Nc1ccccc1)Nc1ccnc(Cl)c1`, with “inactive”.
Regarding `CO/C=C(/C(=O)OC)c1ccccc1Oc1cc(Oc2ccccc2C#N)ncn1`, the call was inactive.
For `CCCC1COC(Cn2cncn2)(c2ccc(Cl)cc2Cl)O1` (stereo not drawn), the molecule was called inactive.
The same measure, in the same setting: the same measure for `CC1=C(C(=O)Nc2ccccc2)SCCO1`: “inactive”; for `CCCCNC(=O)n1c(NC(=O)OC)nc2ccccc21`: “inactive”.
Take `N#Cc1cc(Br)c(O)c(Br)c1`: the outcome was inactive.
For the molecule `Cc1ccc(-c2c(Cl)nc(C#N)n2S(=O)(=O)N(C)C)cc1`, the outcome was inactive.
Take `CC(C)Oc1cc(-n2nc(C(C)(C)C)oc2=O)c(Cl)cc1Cl`: the outcome was inactive.
Regarding `Cc1cc(Cl)ccc1OCC(=O)O`, the molecule was called inactive.
`CS/C(C)=N/OC(=O)N(C)SN(C)C(=O)O/N=C(\C)SC`: the AC50 is 72.2 µM (active).
As for `CN(C)C(=S)SSC(=S)N(C)C`, the call was inactive.
